From PubChem BioAssay
Shown is part of a subset that was picked to be rich in hits.
nsP2pro inh – blocks chikungunya virus nsP2 protease peptide cleavage; FRET peptide cleavage, nsP2pro, fluorescence 1 h; Potency, µM (highest dose often 24.9 µM), for the others: at the top dose activity change, negative = inhibition, hits mostly inhibitors; Q8JUX6; actives 1.1% (n = 31,000); further: nearly all actives have a fitted effect of over 60% in size
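FRET cleavage of 2.5 uM peptide 2 by 150 nM CHIKV protease domain at pH 8.0 (Tris, Tween 20). Compounds at 7 concentrations (up to 25 uM) preincubated 15 min. Fluorescence read after 1 h at room temperature.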
CHIKV nsP2 cell – cell-based CHIKV nsP2 protease inhibition, secondary | shares compounds with nsP2pro inh | cell-based CHIKV nsP2 protease reporter assay | Potency, µM (series often up to 51.1 µM), for the others: at the highest dose activity change, negative = inhibition, most hits filed as inhibitors | actives 10% (n = 450); further: nearly all actives have a fitted effect of over 70% in size
CHIKV NSP2 FL – full-length CHIKV NSP2 protease inhibition, selectivity; Full-length CHIKV NSP2 protease enzymatic counterscreen; shares compounds with nsP2pro inh; actives 39% (n = 410); Potency, µM (doses to about 50.7 µM), without a hit: at the highest dose activity change, negative = inhibition, most hits filed as inhibitors; AID 1964101; further: nearly all actives have a fitted effect of over 65% in size
Furin counterscr – selectivity counter-screen for CHIKV nsP2 protease inhibitors: human furin; shares compounds with nsP2pro inh; Recombinant human furin enzymatic counterscreen, fluorogenic substrate; Potency, µM (doses to about 50.6 µM), for the others: at the top dose activity change, negative = inhibition, actives largely listed as inhibitors; actives 6% (n = 410); AID 1964102
NS23 peptide cs – selectivity test for CHIKV nsP2 protease inhibitors: endogenous NS2/3 peptide; actives 34% (n = 410); Potency, µM (series often up to 51 µM), for the others: top-dose activity change, negative = inhibition, hits mostly inhibitors; shares compounds with nsP2pro inh; Purified CHIKV nsP2 protease, endogenous NS2/3 peptide cleavage; AID 1964103; further: nearly all actives have a fitted effect of over 55% in size
Papain counter – papain protease inhibition, counterscreen for nsP2pro inhibitors; shares compounds with nsP2pro inh; actives 5% (n = 410); Potency, µM (top dose mostly 51 µM), for inactives: at the highest dose activity change, negative = inhibition, usual class: inhibitors; purified papain protease activity, enzymatic inhibition
nsP2pro conf qHTS – confirmation of CHIKV nsP2 protease inhibitors | actives 43% (n = 410) | Potency, µM (series often up to 25.5 µM), for inactives: top-dose activity change, negative = inhibition, most hits filed as inhibitors | CHIKV nsP2 protease enzymatic activity, qHTS | shares compounds with nsP2pro inh; further: nearly all actives have a fitted effect of over 75% in size
HCV NS3 counter – inhibits HCV NS3/4A protease in an nsP2pro selectivity counterscreen; shares compounds with nsP2pro inh; HCV NS3/4A protease biochemical counterscreen; Potency, µM (top dose mostly 50.9 µM), actives largely listed as inhibitors; actives 20% (n = 410); AID 1964106; further: nearly all actives have a fitted effect of over 55% in size
The depositor's hits bear a star; i = inactive; ? = inconclusive; . = no result shown; ! = not confirmed by another sample; [ ] = remark or other dose. The call rests on the fitted dose curve. On the % scale 0 is the no-effect control and ±100 the full control effect; potency means the concentration at half of the fitted maximal effect.

SMILES	nsP2pro inh	CHIKV nsP2 cell	others
O=C(Nc1ccccc1)Nc1ccc2n(c1=O)C[C@H]1C[C@@H]2CN(C(=O)c2ccccc2)C1	-19%[39.2 µM]	.
CCCS(=O)(=O)c1ncc(Cl)c(C(=O)N(Cc2ccccc2)Cc2ccco2)n1	5.6µM*	4.6µM*	CHIKV NSP2 FL=18µM*;Furin counterscr=-13%;NS23 peptide cs=6.5µM*;Papain counter=-1%;nsP2pro conf qHTS=4.5µM*;HCV NS3 counter=?
O=C([C@H]1O[C@H](CCN2CCC(CO)CC2)CC[C@@H]1O)N1CCN(c2ccccc2)CC1	-5%[39.2 µM]	.
Cc1ccc(CNC(=O)c2ccc(Cn3c(SCc4ccc(F)cc4)nc4cccnc43)cc2)o1	?	-16%
CCC(=O)NC(c1ccc(C)cc1)c1cc([N+](=O)[O-])c2cccnc2c1O (stereo not given)	i	.
Cc1[nH]cnc1CN1CCc2nc(C(=O)NCCOc3ccccc3)oc2CC1	i	.
CN(C)CC(=O)N1CCC[C@@H](n2nc(-c3ccc(Oc4ccccc4)cc3)c3c(N)ncnc32)C1	131%	.
C#CCNC(=O)CNC(=O)c1cccc(-c2cc(F)ccc2OC)c1	-4%[39.2 µM]	.
